From article PMC12864922, “TDP-43 directly inhibits mRNA accumulation in neurites through modulation of mRNA stability”
Whole data set: some 9,900 sequences, median “r (bound/input frequency ratio)” near 0.7, cut for the highest 2% near 6.5. The entries come from a sample that favours the highest values as a whole.

B1: ENSMUSG00000031028.145|Tub (ssRNA)
RNA: GGGAGUUCUACAGUCCGACGAUCGCUUCGAUAUCCGCAUGCUAACAGGAUCUAGGUCACCAUUCAAGUAAUGGUAUGCUUCAGGAAGAAUGUCCUCUCUGGGAAGACUCAGCUCCCAUUAUUGCCAGCAUGCCAUGAUCAGUGAGGGCUGUGUGCCAUGCUUAGGGGGAUGGCGCAGGGUGAGGGGAGCAGAGGAUAUUUUAGGGCCACAAGAGCUCAGAGGUAGCGGACCUCUGUGUGGUUCACCAACAGCAAUGCUGAUCCCUGAGUAUAGGGCACAUGUCUCUUGGUUACCUCACUGGUUCUCUUGCGGUCGCACUAGUGUGGAAUUCUCGGGUGUCAAGG
B2: ENSMUSG00000061578.1426|Ksr2 (ssRNA)
RNA: GGGAGUUCUACAGUCCGACGAUCGCUUCGAUAUCCGCAUGCUACUCUUCCUUUUCCUUUUUAGAUCUGUCUUGCUCUCUGUCUCUCUCACUCAUUGCCAACAUGUUGCUGGGAAAGAAUAUUUGAUUUAGAUGCCAAUCAGGAAGGCAAGUAGGAUGGAUGGAUGAGUGAGUGGAUAGGUAGGUAUAUAAAUGGAUGGAUGGGUGAUGGAUGGGUAAAUGAAUGGAUAGGUAUGUGAAUGAAUGGAUGAUGGAUGAAUGGAUGGGUAGGUGGGUAGAUAGGUAUAUGAAUGAAUGGAUGAAUGCUCUUGCGGUCGCACUAGUGUGGAAUUCUCGGGUGUCAAGG
B3: ENSMUSG00000043670.185|Diras1|17:21;114:118;148:152;162:171;177:184;217:221;250:260 (ssRNA)
RNA: GGGAGUUCUACAGUCCGACGAUCGCUUCGAUAUCCGCAUGCUAGCCUCUUUGCUGGUCAACACAACUCUGGAGACUGUCCCCCAUGUCUGCCCUGAGUUACGGAGCCCCUGUGGUAUCUGCGAGACUGUCCAGGAGACUUGAGUGGCUCCUGGGCCACACACCCACCCAGAUGAGGGUGACUUAGAAUUCACACAUUAUGUGCCACACACACACGAUGGCACACACACUGUCUUGGGAUGGGGUGUUCUUGCACCACUUACACAUCUUAGUGAGACCACAGUGUAAGUGGCCCACACACACACCUCUUGCGGUCGCACUAGUGUGGAAUUCUCGGGUGUCAAGG
B4: ENSMUSG00000029028.6|Lrrc47 (ssRNA)
RNA: GGGAGUUCUACAGUCCGACGAUCGCUUCGAUAUCCGCAUGCUACUUGAAGGUGGUGUACCCAUCCAAGACGGACCUGAUCACCCUCCCUCCCCACGUGACUGUGGUCCGCUGACAGGCUCCUGUAGGUGUGGGUGUGCUGUAGGUGUCUGUGUGGGUGUGGGUGUGCUGUAGGUGUCUGUGUGGGUGUGGGUGUGCUAUAGGUAUCUGUGGGUGUGCUGUAGGUGUCUGUGUGGGUGUGCUGUAGGUGUCUGUGUAGGUGUGGGUGUGCUGUAGGUGUCUGUGUGGGUGUGCUAGGUGUCUGUCUCUUGCGGUCGCACUAGUGUGGAAUUCUCGGGUGUCAAGG
B5: ENSMUSG00000029028.7|Lrrc47 (ssRNA)
RNA: GGGAGUUCUACAGUCCGACGAUCGCUUCGAUAUCCGCAUGCUAGGUGGUGUACCCAUCCAAGACGGACCUGAUCACCCUCCCUCCCCACGUGACUGUGGUCCGCUGACAGGCUCCUGUAGGUGUGGGUGUGCUGUAGGUGUCUGUGUGGGUGUGGGUGUGCUGUAGGUGUCUGUGUGGGUGUGGGUGUGCUAUAGGUAUCUGUGGGUGUGCUGUAGGUGUCUGUGUGGGUGUGCUGUAGGUGUCUGUGUAGGUGUGGGUGUGCUGUAGGUGUCUGUGUGGGUGUGCUAGGUGUCUGUAUAGGUCUCUUGCGGUCGCACUAGUGUGGAAUUCUCGGGUGUCAAGG
B6: ENSMUSG00000029028.8|Lrrc47 (ssRNA)
RNA: GGGAGUUCUACAGUCCGACGAUCGCUUCGAUAUCCGCAUGCUAGUACCCAUCCAAGACGGACCUGAUCACCCUCCCUCCCCACGUGACUGUGGUCCGCUGACAGGCUCCUGUAGGUGUGGGUGUGCUGUAGGUGUCUGUGUGGGUGUGGGUGUGCUGUAGGUGUCUGUGUGGGUGUGGGUGUGCUAUAGGUAUCUGUGGGUGUGCUGUAGGUGUCUGUGUGGGUGUGCUGUAGGUGUCUGUGUAGGUGUGGGUGUGCUGUAGGUGUCUGUGUGGGUGUGCUAGGUGUCUGUAUAGGUGUGGGUCUCUUGCGGUCGCACUAGUGUGGAAUUCUCGGGUGUCAAGG
B7: ENSMUSG00000029028.9|Lrrc47 (ssRNA)
RNA: GGGAGUUCUACAGUCCGACGAUCGCUUCGAUAUCCGCAUGCUAAUCCAAGACGGACCUGAUCACCCUCCCUCCCCACGUGACUGUGGUCCGCUGACAGGCUCCUGUAGGUGUGGGUGUGCUGUAGGUGUCUGUGUGGGUGUGGGUGUGCUGUAGGUGUCUGUGUGGGUGUGGGUGUGCUAUAGGUAUCUGUGGGUGUGCUGUAGGUGUCUGUGUGGGUGUGCUGUAGGUGUCUGUGUAGGUGUGGGUGUGCUGUAGGUGUCUGUGUGGGUGUGCUAGGUGUCUGUAUAGGUGUGGGUGUGCUGCUCUUGCGGUCGCACUAGUGUGGAAUUCUCGGGUGUCAAGG
B8: ENSMUSG00000029028.10|Lrrc47|60:64;66:70;82:87;89:93;95:99;111:116;118:122;124:128;145:149;161:166;168:172;184:188;191:195;197:201;213:218;220:224;241:245;247:2 … (ssRNA)
RNA: GGGAGUUCUACAGUCCGACGAUCGCUUCGAUAUCCGCAUGCUAGACGGACCUGAUCACCCUCCCUCCCCACGUGACUGUGGUCCGCUGACAGGCUCCUGUAGCACACGCACACCUGUAGGUGUCACACACGCACACGCACACCUGUAGGUGUCACACACGCACACGCACACCUAUAGGUAUCUGUGGCACACCUGUAGGUGUCACACACGCACACCUGUAGGUGUCACACAAGCACACGCACACCUGUAGGUGUCACACACGCACACCUAGGUGUCUGUAUAGCACACGCACACCUGUAGAUGCUCUUGCGGUCGCACUAGUGUGGAAUUCUCGGGUGUCAAGG
B9: ENSMUSG00000029028.10|Lrrc47 (ssRNA)
RNA: GGGAGUUCUACAGUCCGACGAUCGCUUCGAUAUCCGCAUGCUAGACGGACCUGAUCACCCUCCCUCCCCACGUGACUGUGGUCCGCUGACAGGCUCCUGUAGGUGUGGGUGUGCUGUAGGUGUCUGUGUGGGUGUGGGUGUGCUGUAGGUGUCUGUGUGGGUGUGGGUGUGCUAUAGGUAUCUGUGGGUGUGCUGUAGGUGUCUGUGUGGGUGUGCUGUAGGUGUCUGUGUAGGUGUGGGUGUGCUGUAGGUGUCUGUGUGGGUGUGCUAGGUGUCUGUAUAGGUGUGGGUGUGCUGUAGAUGCUCUUGCGGUCGCACUAGUGUGGAAUUCUCGGGUGUCAAGG
B10: ENSMUSG00000031028.612|Tub|38:42 (ssRNA)
RNA: GGGAGUUCUACAGUCCGACGAUCGCUUCGAUAUCCGCAUGCUAUGAGCAGCUAGAGCAUUUGAGCAACCCAUGUAAUCUUACACAUUCCCUCCCUGUAAGAAGGCCUGUCAGAGCUUGCUGUAGGAGUUAGGGUAAAUGAAAGUUAGUCCUGGCUCUCAUCACCACCUUUCCUAGCUCAUCACUGUGCCUUCUUUCUUCCCUAAGAAAGACAAUGCACCCCUCUCUUCUGUUCUCCUGCCCCUUCGCCCCCACUGAGGUCCAGGUAGAGCAGAUGAGGCUGAAAUGUAGAGUGUUCUAUAGAGCUCUUGCGGUCGCACUAGUGUGGAAUUCUCGGGUGUCAAGG
B11: ENSMUSG00000043670.77|Diras1|85:90 (ssRNA)
RNA: GGGAGUUCUACAGUCCGACGAUCGCUUCGAUAUCCGCAUGCUAGGAUCUGAAAACAGGGACCUGGCUAAGGAACUGCUCAUCCCAGUCAGGCCCAGAGAGGUUACCUUGCCUCUCCAUCUCUGUCCCACACACCCCAGCCAUGCCCACUGUCCCUGUCCCUCACAUUCUAUCACUGUGACCUCUGGGGAGUGCCCAUUGACCUCAUCUUCCUUCACUAAUAUCUUAUUUCUUUCACCUGAUCCUGUCCUUUCCCCGUGACCUCUGACCUGUGGCCUUCCCUGGGUCCAGAACACCCCUGUCCUCUCUUGCGGUCGCACUAGUGUGGAAUUCUCGGGUGUCAAGG
B12: ENSMUSG00000090935.47|Synj2bp (ssRNA)
RNA: GGGAGUUCUACAGUCCGACGAUCGCUUCGAUAUCCGCAUGCUAGCGGGAUGUGCUGUGUCCCUGAGAGUACAGCACAGGGUAGGUAUUACCUGCACCUGGAUAUGGGACAGUAGGCUUUUACACUGUUCUUGUGAAUAGGUUUGUAAGCUUCAAAGUCUGCUUUACUUUAUCUUCUGUUAUGAUUGCCUUUGUCAGCAUAGGCAGGAGUCCUUUAGGAUUUCUGCCUAUCAGUAAAAGAAGUAUGUAACCCAAGUUCUACCUUCAGUGGAUUAAAGUUUCAUUAAGUGAAAAUGGAAAGAAAGCUCUUGCGGUCGCACUAGUGUGGAAUUCUCGGGUGUCAAGG
B13: ENSMUSG00000058297.314|Spock2 (ssRNA)
RNA: GGGAGUUCUACAGUCCGACGAUCGCUUCGAUAUCCGCAUGCUAGCUGAGGCUUCCAGGACAAAGCCCCAGUCUGGCUCUCCCCCAGCCUCUCAGGGGCACUGGCUGGUCACAUCCACUGAGUAUUGAUCGGUUGGACUUUAGGGAAGAGCCUCCUCCUUCCCAUUCCUUUCUGCCACCCUGGAAUGGCCACCUUAAUCGUCAUCUCCUCGGGGGGAAUACGGAAAUGUCACCAAGCUCCAUAAAGUGCUUCUCAUUCCACGACACAGUUCUGACUCUCCGGGUGACUGUCACCUGCUCCCAUCCUCUUGCGGUCGCACUAGUGUGGAAUUCUCGGGUGUCAAGG

biological target: TDP-43 (Homo sapiens, UniProt Q13148 1-414); test: RNA Bind-n-Seq with designed 260-mer pool; 25 mM Tris-HCl, 150 mM KCl, 3 mM MgCl2, BSA (printed 500 mg/mL), 20 units/mL SUPERase IN; pH not stated; 500 nM RNA pool, 1 h, 4 C; TDP-43 5, 50, 500 nM; high values mean tight binding; settings: protein: recombinant; tags: SBP (GST cleaved off with PreScission; pGEX-GST-SBP)
Procedure, shortened: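 In 25 mM Tris-HCl, 150 mM KCl, 3 mM MgCl2, BSA and SUPERase IN, 500 nM of an in vitro-transcribed 260-nt 3′ UTR oligo pool was incubated for 1 h at 4 °C with SBP-tagged TDP-43 (5, 50 or 500 nM) captured on streptavidin beads. RNA remaining after washes was biotin-eluted, reverse transcribed, PCR-amplified and sequenced. Binding, R, is the bound-sample abundance of each oligo, normalized to mapped reads, divided by its abundance in input. Each duplicate used a separate, independent protein batch.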

Sequence of TDP-43 (Q13148 whole entry): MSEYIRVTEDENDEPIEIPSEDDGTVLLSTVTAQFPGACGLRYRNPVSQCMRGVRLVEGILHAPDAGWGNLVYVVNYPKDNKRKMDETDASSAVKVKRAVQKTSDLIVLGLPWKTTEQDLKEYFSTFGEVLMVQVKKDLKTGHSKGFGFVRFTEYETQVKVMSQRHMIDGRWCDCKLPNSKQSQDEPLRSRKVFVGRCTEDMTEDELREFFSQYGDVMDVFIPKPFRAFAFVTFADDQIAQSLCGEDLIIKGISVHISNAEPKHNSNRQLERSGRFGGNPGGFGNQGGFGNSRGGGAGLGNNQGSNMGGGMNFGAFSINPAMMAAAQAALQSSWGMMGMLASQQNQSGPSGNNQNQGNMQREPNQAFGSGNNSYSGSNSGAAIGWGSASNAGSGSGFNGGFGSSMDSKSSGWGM

Binder	binding signal
B1	0.682 R (bound/input frequency ratio)
B2	4.09 R (bound/input frequency ratio)
B3	0.956 R (bound/input frequency ratio)
B4	5.29 R (bound/input frequency ratio)
B5	5.82 R (bound/input frequency ratio)
B6	5.96 R (bound/input frequency ratio)
B7	6.63 R (bound/input frequency ratio)
B8	1.07 R (bound/input frequency ratio)
B9	6.52 R (bound/input frequency ratio)
B10	1.48 R (bound/input frequency ratio)
B11	2.44 R (bound/input frequency ratio)
B12	1.42 R (bound/input frequency ratio)
B13	1.1 R (bound/input frequency ratio)
